Pf apPOL inh – Pf-apPOL DNA polymerase inhibition; AID 1794808; inhibition, % at 10 µM; Recombinant Pf-apPOL, molecular beacon fluorescence, 1.5 h; actives 0.25% (n = 210,000)
mHTT CaM bind – mHTT-calmodulin interaction abrogation | actives 3.6% (n = 190,000) | AID 1671202 | inhibition, % at 15 µM | P42858 | AlphaScreen His-mHTT/GST-CaM binding, luminescence
Numbers stand for hits; - = inactive; . = no result given. Shown is part of a subset that was picked to be rich in hits. No stated cut-off is given here; in the data, active means inhibition above about 50%; inactive means the rest.

SMILES | Pf apPOL inh | mHTT CaM bind
Cn1c(C2CCN(C(=O)c3cccc(F)c3)C2)nc2cccnc21 (stereo not drawn) | - | -
Cc1cc(C)nc(N=C(N)Nc2ccccc2F)n1 | - | -
O=C1C(=O)N(Cc2cccc(Cl)c2)c2ccccc21 | - | 93.0
O=Cc1[nH]c2ccccc2c1Nc1ccc([N+](=O)[O-])cc1 | - | 100.2
CC(C)n1c(CC2CCN(C(=O)c3cc(-c4cccs4)[nH]n3)C2)nc2cccnc21 (stereo not drawn) | - | -
CN1CCN(C(=O)CN2C(=O)/C(=C/c3ccc(C(F)(F)F)cc3)Sc3ccccc32)CC1 | - | 51
CC1CCN(Cc2cc(Br)c(O)c3ncccc23)CC1 | - | 100
Clc1ccc2c(c1)C1CC(c3cccs3)=NN1C1(CCCC1)O2 (stereo not drawn) | - | 78
COc1ccccc1-c1nc(C2CCCN(C(=O)c3ccc(C)cc3C)C2)no1 (stereo not drawn) | - | -
COc1ccc(NC(=O)N2CCc3c(nc4cc(-c5ccccc5)[nH]n4c3=O)C2)c(OC)c1 | - | 51.5
NS(=O)(=O)c1ccc(Nc2nc(-c3cccnc3)cs2)cc1 | - | -
S=C(NCc1ccc(Cl)cc1)O[C@H]1CCC12CCC(c1ccccc1)CC2 (stereo partly drawn) | - | -
O=C(NCc1ccncc1)C(=O)Nc1ccc(Cl)c(Cl)c1 | - | -
O=C(NCc1ccc(F)cc1)c1ccc(NC(=O)N2CC3CCCN3c3ccccc32)cc1 (stereo not drawn) | - | 54
CCOC(=O)Cn1c(-c2nnc(C)o2)cc2ccccc21 | - | -
CCCCn1cnc2c(-c3cccc(Cl)c3)csc2c1=O | - | -
O=[N+]([O-])c1ccc2cc(Br)c3ccccc3c2c1 | - | .
Oc1ccccc1C1=NNC(c2ccc(Br)cc2)C1 (stereo not drawn) | - | 57
COc1ccc(-n2c(C)cc(/C=C/[N+](=O)[O-])c2C)cc1Cl | - | 75
Cc1cc(Cl)ccc1-n1c(CCC(=O)O)ccc1-c1cccs1 | - | 68.0
Cc1nnc(NS(=O)(=O)Cc2ccccc2)s1 | 56 | -
CCc1c(C)nc(S/C=C/c2ccccc2)[nH]c1=O | - | -
CCCn1ncc(N2CCC(C(=O)NCCc3cccnc3)CC2)cc1=O | - | -
COc1ccc2c(c1)C1C=CCC1C(C(=O)O)N2 (stereo not drawn) | - | 100
COc1ccccc1NC(NC(=O)c1cccs1)C(=O)c1ccccc1 (stereo not drawn) | - | -
SMILES | Pf apPOL inh | mHTT CaM bind
CCNC(=O)c1nc(-c2ccc(C)cc2)n2c1CCCCC2 | - | -
Cc1noc(C)c1CC(=O)N1CCCn2cc(-c3ccccc3)nc21 | - | 53
CC(=O)Nc1ccc(S(=O)(=O)NCCC2CCN(C(=O)c3ccccc3)CC2)cc1 | - | -
COc1cc(Br)cc(C=Nc2cccc(NC(=O)c3ccccc3)c2)c1O | - | -
CCCn1nc(-c2nc(-c3cccc(Cl)c3)no2)ccc1=O | - | -
O=C1S/C(=C\c2ccccc2F)C(=O)N1CNc1cccc(F)c1 | - | -
CC(=O)Nc1ccc2c(c1)C1C=CCC1C(c1ccccc1F)N2 (stereo not drawn) | - | 73
O=C(c1n[nH]c2c1CCCC2)N1CCc2c(nc3cc(-c4ccccc4Cl)[nH]n3c2=O)C1 | - | 59
Cc1ccc(NC(=O)C2(c3ccccc3)CCOCC2)cc1 | - | -
CCc1ccc(-n2[nH]c3c(cnc4ccc(C(=O)NC(C)C)cc43)c2=O)cc1 | - | -
COc1cccc(C(=O)Nc2c3c(nn2-c2ccc(F)cc2)CS(=O)C3)c1OC (stereo not drawn) | - | -
COc1ccccc1-c1nnc2n1N=C(c1ccc(F)cc1)CS2 | - | -
Cc1ccc(N2C=C(C(=O)N3CCCCC3)S(=O)(=O)c3ccccc32)cc1C | - | 58.4
CCn1c(-c2cc(NC(=O)C3CCCO3)n[nH]2)cc2ccccc21 (stereo not drawn) | - | -
c1ccc(C2=NN3C(C2)c2ccccc2OC32CCCCC2)cc1 (stereo not drawn) | - | -
Cc1ccc(N2COc3cc4c(cc3C2)OCO4)cc1Cl | - | -
O=[N+]([O-])c1cc(CN2CCCC2)c2cccnc2c1O | - | 100.3
O=C(CC(c1ccccc1)c1ccccc1)Oc1coc(CSc2ncccn2)cc1=O | - | 99
C=C(C)COc1cc2c(-c3cc4ccccc4o3)cc(=O)oc2cc1C | - | -
N#CC(C#N)=C1C(Cl)=C(N2CCCCC2)c2ccccc21 | - | 56.0
Cc1ccc(CN2CCc3ccccc3C2)o1 | - | -
COc1ccc(C(N)=NOCc2c(Cl)cccc2Cl)cc1 | - | .
O=C(NCc1ccccn1)c1csc(Nc2ccc(OC(F)(F)F)cc2)n1 | - | -
CCn1cc2c3c(cccc31)CN(C(=O)Nc1ccc(C)cc1)CC2 | - | -
